# Values joined by “and” are separate entries in the source; they are usually repeats but may differ in a detail not shown here. Equal values may be shown once. Compounds without any hit were thinned out: in the full panel of roughly 83,000, 20% have a hit.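 Single-dose data. Exposure time 48 hours. Values below 10 considered active.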 Active and inactive are the calls of the source.
# Tested on: MDA-MB-468 breast
# Assay: NCI-60 one-dose screen, 48 h (100 = growth as untreated, 0 = no growth, -100 = all killed)
# Settings: 10 µM unless noted
row,Structure (SMILES),growth
1,NNC(=O)CSc1nc2scc(-c3ccccc3)c2c(=O)n1-c1ccccc1,102% (inactive)
2,COc1ccc(C2C(C#N)=C(N)Oc3c2sc2c(C)cccc32)cc1 (stereo not given),8.47% (active)
3,O=C(OC(CO)C(=O)NC12CC3CC(CC(C3)C1)C2)c1ccc(Cl)cc1 (stereo not given),95.3% (inactive)
4,COc1ccc(/C=N\Nc2ccc([N+](=O)[O-])cn2)cc1OC,79.1% (inactive)
5,CN(C)/C=C1\SC(=Nc2ccc(Cl)cc2)NC1=O,110% (inactive)
6,COc1ccc2c(c1)C1(C(=O)N2)C(C#N)=C(c2ccccc2)Nc2c1c(-c1ccccc1)nn2-c1ccccc1 (stereo not given),76.5% (inactive)
7,Oc1ccc(OCCOc2ccc(O)cc2)cc1,94.6% (inactive)
8,COC[C@@]1(C)CC[C@]2(C)CC[C@]3(C)C(=CC[C@@H]4[C@@]5(C)CCCNC(C)(C)[C@@H]5CC[C@]43C)C2C1 (stereo not given in full),50.9% (inactive)
9,O=c1scc(-c2ccc(C(F)(F)F)cc2)s1,72.5% (inactive)
10,COc1ccc(C(=O)C(C)C)c2ccccc12,102% (inactive)
11,CC[C@H](C)[C@H](NC(=O)[C@@H](N)CCC(N)=O)C(=O)N[C@@H](Cc1ccc(O)cc1)C(=O)N[C@@H](CCCCN)C(=O)N[C@@H](CCCCN)C(=O)N[C@@H](Cc1ccc(O)cc1)C(=O)N[C@@H](CCCNC(=N)N)C(=O)N[C@H](C(=O)N[C@@H](Cc1c[nH]c2ccccc12)C(=O)N[C@@H](Cc1ccc(O)cc1)C(=O)N[C@@H](CCCNC(=N)N)C(=O)N[C@@H](CCCCN)C(=O)N[C@@H](C)C(=O)N[C@@H](Cc1c[nH]c2ccccc12)C(=O)N[C@@H](CCCCN)C(=O)N[C@H](C(=O)N[C@@H](CC(C)C)C(=O)NCC(=O)N[C@@H](CCCCN)C(=O)N[C@H](C(N)=O)C(C)C)C(C)C)[C@@H](C)O,44.6% (inactive)
12,Brc1ccc(C2CC(c3cccc(Nc4ccncc4)c3)=NN2c2ccccc2)cc1 (stereo not given),78.2% (inactive)
13,CC1=Nc2cnc(Nc3ccc(OCCN4CCCC4)cc3)nc2Nc2ccccc21,57% (inactive)
14,O=S(=O)(Nc1ccccc1)c1ccc(C2CC3(Cl)C(Cl)=C(Cl)C2(Cl)C3(Cl)Cl)cc1 (stereo not given),62.2% (inactive)
15,C=C1C(=O)O[C@H]2[C@H]1CC/C(COC(=O)NCc1cc(OC)c(OC)c(OC)c1)=C\CC[C@@]1(C)O[C@@H]21,35.4% (inactive)
16,COc1ccc(C2C=C(c3ccc(Cl)cc3)N=C3SC=C(C)N32)c(Br)c1 (stereo not given),8.58% (active)
17,COc1ccc(C(=O)/C=C/c2cc(-c3cc(OC)c(OC)c(OC)c3)n[nH]2)cc1,-66.1% (active)
18,COc1ccccc1NCc1cccn1Cc1ccc(F)cc1,82.6% (inactive)
19,O=S(=O)(Nc1ccc(Cl)c(F)c1)c1ccc(-c2cnc(C3CC3)o2)cc1,-25.4% (active)
20,COc1ccc2cc(C(C)C(=O)Nc3ccc(S(=O)(=O)Nc4cc(C)on4)cc3)ccc2c1 (stereo not given),114% (inactive)

row,Structure (SMILES),growth
1,C[C@@H](NC(=O)c1ncnc(N)c1Cl)c1ncc(C(=O)Nc2cc(C(F)(F)F)c(Cl)cn2)s1,92.6% (inactive)
2,C#CCn1cc(C=C2C(=O)NC(=O)NC2=O)c2cc(Cl)ccc21,41.9% (inactive)
3,Cc1ccc(NS(=O)(=O)c2ccc3c(c2)C2OCCC2C(c2ccc(C(=O)C(C)C)cc2)N3)cc1C (stereo not given),-4.81% (active)
4,COc1ccc(CN2C(=O)/C(=C/c3nc(CO)cs3)SC2=S)cc1,31.7% (inactive)
5,O=C1c2c(O)ccc(O)c2C(=O)c2c(NCCNCCO)ccc(NCCNCCO)c21,-77.2% (active)
6,CCOC(=O)c1cc(CC)sc1NC(=O)CC(C)=O,57.2% (inactive)
7,CN1CCN(c2ccc(-c3ccc4ncc(C#N)c(Nc5ccc(F)c(Cl)c5)c4c3)cc2)CC1,1.52% (active)
8,CC1(C)C(=O)/C(=C\c2ccc(C(F)(F)F)cc2)C[C@]2(C)[C@H]3CC[C@@H]4[C@H]5[C@H](C(=O)/C=C/c6ccc(C(F)(F)F)cc6)CC[C@]5(CO)CC[C@@]4(C)[C@]3(C)CC[C@@H]12,104% (inactive)
9,Cc1ccc(OC2=C(C#N)C(=N)N3C(=NN2)Sc2c(C)ccc(C)c23)cc1,110% (inactive)
10,O=C1[C@@H](OS(=O)(=O)CC(F)(F)F)[C@H](c2ccc(F)cn2)N1c1cc2c3ccccc3ccc2c2ccccc12,89.4% (inactive)
11,Oc1nc(NCc2ccccc2)sc1/C=C1\C=Nc2ncccc21,58.4% (inactive)
12,COc1ccc2cc(C(=O)N3CCC([C@@H](C)C(=O)NCc4ccc5c(c4)OCO5)CC3)[nH]c2c1,41.1% [50 µM] (inactive)
13,O=C1/C(=C\c2ccccc2)CN(C(=O)c2ccccc2)C/C1=C\c1ccccc1,-48.6% (active)
14,Cc1nn(-c2ccccc2)c2nc(N)c(C3=NCCO3)nc12,113% (inactive)
15,O=C1C[C@@H](c2ccccc2)Oc2c(Cc3ccccc3O)c(O)c(Cc3cc(Cc4cc(Cc5ccccc5O)ccc4O)ccc3O)c(O)c21,101% (inactive)
16,O=C1CCN2C(=O)Nc3ccccc3C2C1 (stereo not given),109% (inactive)
17,O=C1/C(=C/c2cccc(O)c2)COc2ccc(O)cc21,52.8% (inactive)
18,CCCCCn1sc(=O)n(Cc2ccc(CNC(=O)C(C)c3ccc(CC(C)C)cc3)cc2)c1=O (stereo not given),106% (inactive) and -81% (active)
19,CCOC(=O)CSc1nc(-c2cc(OC)ccc2OC)cc(-c2ccc(OC)cc2)c1C#N,92.7% (inactive)
20,CCC(c1ccc(OC)cc1)C(CC)c1ccc(OCC[N+](C)(C)C)cc1 (stereo not given),19.3% (inactive)

# Reference: PubChem BioAssay (NCI)
